Bioassay records: PubChem, several laboratories
Many of the other results were omitted from the sample, so hits are more common in it than they were.
Calb biofilm kill – kills Candida albicans biofilms. C. albicans biofilm + clotrimazole, Alamar Blue. AID 834. actives 0.14% (n = 85,000). inhibition, % at 6 µM;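 active = inhibition above 20%; inactive = inhibition below 20%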;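 also: preformed 24 hr biofilms exposed to compound for 48 hr; 0% = biofilm without compound and 100% = blank killed by clotrimazole plus chlorhexidine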
HePTP inh – human HePTP phosphatase inhibition; recombinant HePTP phosphatase activity, OD absorbance; P35236; inhibition, % at 20 µM; actives 0.64% (n = 110,000); in the data active = inhibition above about 50%;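 also: plate controls were vehicle for no effect and reference inhibitor for full effect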
TNAP act DEA – activates human TNAP at intermediate phosphate acceptor concentration; P05186; AID 813; purified TNAP, CDP-star luminescence, 100 mM DEA, 30 min; hits give high values; scale: 0 levamisole-inhibited, 1 vehicle-only enzyme; activation factor at 20 µM; 64,000 tested, under 10 active;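 active = activation factor of at least 2 at 20 µM, relative to controls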
FXIa inh mix – inhibitors of human coagulation factor XIa, pooled mixtures; P03951; purified FXIa, fluorogenic substrate; inhibition, % at 5 µM; actives 0.19% (n = 62,000);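 also: each value is inhibition by a whole ten-compound pool holding the compound; 0% = enzyme with no mixture and 100% = wells lacking enzyme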
FXIIa inh mix – inhibitors of human coagulation factor XIIa, pooled mixtures. P00748. purified FXIIa, fluorogenic substrate. inhibition, % at 5 µM. actives 0.2% (n = 62,000);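 also: 0% = enzyme without compound and 100% = no enzyme blank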
D1 allo mod – D1 dopamine receptor (human) allosteric modulation; P21728; HEK293 D1, CRE-luciferase, dopamine EC30 potentiation; actives deviate in either direction; AID 641; actives 5.9% (n = 58,000); B-score at 10 µM;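 active = luminescence count or its row- and column-corrected plate score outside the 99.7% band of the plate's sample wells, on either side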
Target sequence (P21728 whole entry, looked up): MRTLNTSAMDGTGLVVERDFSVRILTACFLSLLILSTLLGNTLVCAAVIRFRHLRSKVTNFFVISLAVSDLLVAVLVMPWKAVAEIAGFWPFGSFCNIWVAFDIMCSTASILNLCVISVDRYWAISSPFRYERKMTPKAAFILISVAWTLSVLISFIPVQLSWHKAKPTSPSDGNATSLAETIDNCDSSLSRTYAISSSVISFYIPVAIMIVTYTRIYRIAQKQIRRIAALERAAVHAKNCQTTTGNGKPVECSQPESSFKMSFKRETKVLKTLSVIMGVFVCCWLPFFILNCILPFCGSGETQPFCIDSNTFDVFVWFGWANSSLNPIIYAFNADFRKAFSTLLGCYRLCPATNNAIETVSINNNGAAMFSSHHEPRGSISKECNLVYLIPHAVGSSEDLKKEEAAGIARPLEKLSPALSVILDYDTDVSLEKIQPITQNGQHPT
D1 PAM confirm – D1 receptor (human) allosteric modulation, confirmed | luminescence at 10 µM | actives 88% (n = 2,200) | HEK293 D1 CRE-luciferase, dopamine EC30 potentiation; hits give high values | shares compounds with D1 allo mod;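 active = luminescence in either of two replicates above the same-plate mean plus 3 SD of the low-dose dopamine control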
D1 ag no DA – secondary test of D1 modulators: activity without dopamine. HEK293 D1 CRE-luciferase, luminescence, no dopamine; hits give high values. shares compounds with D1 allo mod. luminescence at 10 µM. actives 0.8% (n = 1,900). AID 646; in the data active = luminescence above about 3900
Isoprot counter – alters isoproterenol CRE-luciferase response in HEK293 cells; shares compounds with D1 allo mod; HEK293 D1 CRE-luciferase, isoproterenol EC30 counter-screen; hits give high values; luminescence at 10 µM; actives 63% (n = 2,200); AID 647;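 active = luminescence in either replicate above plate mean of wells with a partly effective reference agonist dose plus 3 SD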;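 also: isoproterenol raises cAMP through native beta-adrenoceptor Gs so signal bypasses D1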
Numbers without * were called inactive. Rule as the data show it, unless noted: active = inhibition above about 20% (passing the limit was not always enough); inactive = the rest.

CC1(C)Cc2c(sc(NC(=O)c3ccc(Br)o3)c2C#N)CO1 was read as HePTP inh 3, TNAP act DEA 0.9 and D1 allo mod -2.1.
C=CCn1c(NCCO)nc2sc3c(c2c1=O)CCC3 was read as Calb biofilm kill 11, HePTP inh 2, TNAP act DEA 1, FXIa inh mix 4, FXIIa inh mix 11, D1 allo mod 11*, D1 PAM confirm 6332, D1 ag no DA 1628 and Isoprot counter 2524.
Screening O=C(NCc1ccccc1)NC1(C(=O)N2CCN3CCCC3C2)CCCCC1 (stereo unspecified) returned Calb biofilm kill 7.
Screening C=CCSc1nc(N)c2c(C)c(C)sc2n1 returned Calb biofilm kill 9, HePTP inh 4, TNAP act DEA 0.9, FXIa inh mix 4, FXIIa inh mix 0, D1 allo mod 4.9*, D1 PAM confirm 18248*, D1 ag no DA 1540 and Isoprot counter 4196*.
`CCCn1c2ccccc2c2nnc(SCC(=O)Nc3nnc(CC(=O)OCC)s3)nc21` gave Calb biofilm kill 4.
N#Cc1cccc(-c2nnc(SCc3ccccc3C#N)o2)c1 was read as Calb biofilm kill 5, HePTP inh -1, TNAP act DEA 0.9, FXIa inh mix -8, FXIIa inh mix 5, D1 allo mod 2.7*, D1 PAM confirm 5456, D1 ag no DA 1604 and Isoprot counter 3568*.
Screening Cc1cccc(N(C(=O)Nc2ccccc2)C2=NCC(C)S2)c1 (stereo unspecified) returned Calb biofilm kill -4, HePTP inh 1, TNAP act DEA 0.9, FXIa inh mix 3, FXIIa inh mix -4, D1 allo mod 5.1*, D1 PAM confirm 6412* and Isoprot counter 2700*.
Screening COc1ccc(OC)c(C2=NOC(C(=O)Nc3ccccc3SC)C2)c1 (stereo unspecified) returned Calb biofilm kill -4.
For O=C(NCCC1=CCCCC1)C(=O)Nc1ccccc1F the results were HePTP inh -17.
Screening CN1CCN(S(=O)(=O)c2ccc(NC(=O)c3ccc(Br)o3)cc2)CC1 returned Calb biofilm kill 6, HePTP inh 10, TNAP act DEA 0.8, FXIa inh mix 6, FXIIa inh mix 8 and D1 allo mod -0.57.
Screening Cc1nccn1S(=O)(=O)c1ccc(Cl)c([N+](=O)[O-])c1 returned HePTP inh -12.
`CCn1cc(C(=O)OCC(=O)OC2CC(C)CCC2C(C)C)c(=O)c2ccc(C)nc21` (stereo unspecified) gave Calb biofilm kill 6, HePTP inh 8, TNAP act DEA 0.9, FXIa inh mix 5, FXIIa inh mix 9, D1 allo mod 6.4*, D1 PAM confirm 9780*, D1 ag no DA 1408 and Isoprot counter 3792.
Screening CCOc1cc(/C=C2\SC(=S)N(Cc3ccco3)C2=O)ccc1O returned HePTP inh 6.
For O=C(O)c1ccccc1NS(=O)(=O)c1ccc2c3c(cccc13)C(=O)N2 the results were HePTP inh 4, TNAP act DEA 0.9, FXIa inh mix 4, FXIIa inh mix -2 and D1 allo mod -1.6.
`CCOc1ccc(C(C)=O)cc1CC(C(N)=O)C(N)=O` gave Calb biofilm kill 4.
Screening CCOc1cc(C2C(C#N)=C(N)Oc3n[nH]c(-c4ccccc4)c32)ccc1O (stereo unspecified) returned HePTP inh 7, TNAP act DEA 0.6, FXIa inh mix -3, FXIIa inh mix 5, D1 allo mod 3.8*, D1 PAM confirm 5848*, D1 ag no DA 1448 and Isoprot counter 2572.
`c1ccc(-c2nn3c(-c4ccccc4)nnc3s2)cc1` gave Calb biofilm kill 4, HePTP inh 8, TNAP act DEA 0.9, FXIa inh mix 5, FXIIa inh mix 9, D1 allo mod 6.3*, D1 PAM confirm 14100*, D1 ag no DA 1944 and Isoprot counter 3208.
Screening C=CCc1cccc(/C=N/NC(=O)C(C)Nc2ccc(Br)cc2)c1O (stereo unspecified) returned HePTP inh -21.
Screening CCOC(=O)N1CCC(NC(=O)c2cn(-c3ccc(OC)cc3)c(=O)c3ccccc23)CC1 returned HePTP inh -4, TNAP act DEA 1, FXIa inh mix -5, FXIIa inh mix -3 and D1 allo mod -0.058.
`OCCn1nc2c3ccccc3nc-2n(-c2ccccc2)c1=S` gave Calb biofilm kill 4, HePTP inh 4, TNAP act DEA 0.9, FXIa inh mix -12, FXIIa inh mix 8, D1 allo mod 5.9*, D1 PAM confirm 7812*, D1 ag no DA 1556 and Isoprot counter 2832.
Screening CCCNC(=O)c1c(-c2ccccc2)noc1C returned HePTP inh -1.
CC1CCCN(c2nc3c(c(=O)[nH]c(=O)n3C)n2Cc2ccccc2Cl)C1 (stereo unspecified) was read as HePTP inh 4, TNAP act DEA 1, FXIa inh mix 1, FXIIa inh mix 1, D1 allo mod 4.5*, D1 PAM confirm 12012* and Isoprot counter 3184*.
Screening COCCNC(=O)C(=O)Nc1ccc(C(C)C)cc1 returned HePTP inh -5.
For COc1ccc(OC)c(C2=NOC(C(=O)Nc3cccc(C(C)=O)c3)C2)c1 (stereo unspecified) the results were Calb biofilm kill -4, HePTP inh 4, TNAP act DEA 0.8, FXIa inh mix 3, FXIIa inh mix 6, D1 allo mod 3.7*, D1 PAM confirm 9256*, D1 ag no DA 1624 and Isoprot counter 2976.
For O=C1C(=O)N(CCCn2ccnc2)C(c2ccc(Cl)cc2)/C1=C(\O)c1ccc(Cl)cc1 (stereo unspecified) the results were HePTP inh 6.
COc1ccc(OC)c(C2=Nn3c(nnc3C3CCCCC3)SC2)c1 was read as Calb biofilm kill 11, HePTP inh 13, TNAP act DEA 0.8, FXIa inh mix 9, FXIIa inh mix 2, D1 allo mod 16*, D1 PAM confirm 17128* and Isoprot counter 6380*.
Screening COc1nc(NCCC2=CCCCC2)nc(OC)n1 returned Calb biofilm kill -3, HePTP inh 4, TNAP act DEA 0.9, FXIa inh mix 3, FXIIa inh mix 8, D1 allo mod 7.2*, D1 PAM confirm 8312*, D1 ag no DA 1712 and Isoprot counter 2828*.
Screening COc1ccc(/C=N/n2cnnc2SCCO)cc1OC returned HePTP inh 7, TNAP act DEA 1, FXIa inh mix -6, FXIIa inh mix 1, D1 allo mod 2.6*, D1 PAM confirm 14424*, D1 ag no DA 1384 and Isoprot counter 4036*.
